Among the test systems are DU-145 prostate; K-562 leukemia; MALME-3M melanoma; MDA-MB-231 breast; RXF 393 renal; SF-268 CNS; SF-295 CNS; SF-539 CNS; UACC-257 melanoma; M14 melanoma; HCT-15 colon; HT29 colon; SNB-75 CNS; SNB-19 CNS; U251 CNS; PC-3 prostate; SK-MEL-5 melanoma; UACC-62 melanoma; LOX IMVI melanoma; SK-MEL-28 melanoma.
Holding throughout (experiment): NCI-60 one-dose screen, 48 h (100 = growth as untreated, 0 = no growth, -100 = all killed)
Settings in all cases: 10 µM unless noted

About 83,000 compounds went through this panel and 20% of them were active in at least one assay; those are over-represented in the sample as a whole.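 Testing used 96-well plates and a 48-hour single-concentration exposure. Example: -40 means 40% of the starting cells died.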 A number with no mark means an inactive call. Active and inactive are the calls of the source. The calls were made as follows: active = growth percent below 10; inactive = the rest.

As to `O=C1CC(c2ccccc2)Cc2nc3ccc(Br)cc3cc21` (stereo not drawn), the growth in the test with DU-145 prostate is -3.21% (active); with K-562 leukemia, 6.14% (active); with MALME-3M melanoma it was 38.8%; with MDA-MB-231 breast, 13.2%; in the test with RXF 393 renal, 28.4%; with SF-268 CNS, 46.7%. Further, the growth with SF-295 CNS was 17.2%; with SF-539 CNS it was 1.6% (active); in the test with UACC-257 melanoma, 69.2%; in the test with M14 melanoma it was 10.2%; in the test with HCT-15 colon, 16%; in the test with HT29 colon, 2.2% (active). Besides, the growth in the test on SNB-75 CNS was 36.6%; in the test with SNB-19 CNS it was 27.4%; in the test with U251 CNS, 18.1%; in the test on PC-3 prostate it was 32%; in the test with SK-MEL-5 melanoma it was 2.1% (active); in the test on UACC-62 melanoma, 36.2%. Moreover, the growth was 31.5% with LOX IMVI melanoma and 56.7% in the test with SK-MEL-28 melanoma.

With `O=[N+]([O-])c1ccc(O)c(-c2nc3ccccc3s2)c1`, the growth in the test with DU-145 prostate is 86.8%; in the test on K-562 leukemia, 52.7%; in the test on MALME-3M melanoma, 44.7%; in the test with MDA-MB-231 breast it was 75.3%; with RXF 393 renal, 107%; with SF-268 CNS, 76.1%. Besides, the growth with SF-295 CNS was 53.9%; in the test on SF-539 CNS it was 99%; with UACC-257 melanoma, 83.5%; in the test with M14 melanoma, 83.2%; in the test with HCT-15 colon, 89%; in the test with HT29 colon, 96.6%. Further, the growth is 86.9% in the test on SNB-75 CNS; 64.1% in the test with SNB-19 CNS; 71.6% with U251 CNS; 70.6% with PC-3 prostate; 25.3% with SK-MEL-5 melanoma; 41.3% with UACC-62 melanoma. In addition, the growth is 61% in the test on LOX IMVI melanoma and 64.3% in the test with SK-MEL-28 melanoma.

`C#C[C@]1(O)CC[C@H]2[C@@H]3CC=C4c5nc(Nc6ccccn6)sc5CC[C@]4(C)[C@H]3CC[C@@]21C`: the growth is 17.2% in the test with DU-145 prostate; 2.53% (active) in the test with K-562 leukemia; 10.9% in the test on MALME-3M melanoma; -23.1% (active) in the test on MDA-MB-231 breast; -66% (active) with RXF 393 renal; -24% (active) in the test on SF-268 CNS. The growth was -72.2% (active) with SF-295 CNS; -64.7% (active) in the test on SF-539 CNS; -54.7% (active) in the test with UACC-257 melanoma; -35.9% (active) with M14 melanoma; 1.7% (active) in the test on HCT-15 colon; 16.9% in the test with HT29 colon. Also, the growth in the test with SNB-75 CNS was -42.4% (active); in the test with SNB-19 CNS, 11%; with U251 CNS, -26.2% (active); in the test with PC-3 prostate, -28.6% (active); in the test with SK-MEL-5 melanoma it was -82.2% (active); in the test on UACC-62 melanoma, -28.4% (active). For the same compound, the results for the growth with LOX IMVI melanoma and in the test with SK-MEL-28 melanoma were -68% (active) and -68.2% (active), respectively.

Take `CCN(CC)CCCNCc1cc(-c2ccccc2)nc2ccccc12`: the growth in the test on DU-145 prostate is 16.6%; with K-562 leukemia it was 24.3%; in the test on MALME-3M melanoma, 50.7%; in the test with MDA-MB-231 breast, 31.3%; in the test with RXF 393 renal, 77.8%; in the test with SF-268 CNS, 39.8%. Moreover, the growth with SF-295 CNS is 70.2%; in the test with SF-539 CNS it was 32.7%; in the test with UACC-257 melanoma it was 80%; in the test on M14 melanoma, 4.63% (active); in the test with HCT-15 colon, 15.3%; in the test with HT29 colon it was 55.1%. For the same compound, the growth in the test with SNB-75 CNS was 73.6%; in the test with SNB-19 CNS, 82.5%; in the test on U251 CNS, 21.5%; in the test with PC-3 prostate it was 75%; with SK-MEL-5 melanoma it was 69.6%; with UACC-62 melanoma, 95.6%. The growth in the test on LOX IMVI melanoma is 9.8% (active); in the test on SK-MEL-28 melanoma it was 92.7%.

Take `COc1ccc(/C=C(/C2=NCCN2)n2ccc3ccccc32)cc1`: the growth in the test with DU-145 prostate is 96.2%; in the test with K-562 leukemia, 84.3%; in the test with MALME-3M melanoma, 87%; in the test with MDA-MB-231 breast, 89.5%; in the test on RXF 393 renal it was 77.9%; in the test on SF-268 CNS it was 79.3%. In addition, the growth with SF-295 CNS is 85.8%; with SF-539 CNS, 92.7%; in the test on UACC-257 melanoma it was 94.3%; in the test with M14 melanoma it was 86.2%; in the test with HCT-15 colon, 95.7%; in the test with HT29 colon, 89%. Besides, the growth in the test with SNB-75 CNS was 65%; with SNB-19 CNS, 91.6%; in the test on U251 CNS it was 89%; with PC-3 prostate it was 73.4%; with SK-MEL-5 melanoma it was 94.7%; in the test on UACC-62 melanoma, 86.8%. Moreover, the growth in the test on LOX IMVI melanoma was 84.7%; with SK-MEL-28 melanoma it was 104%.

For `CCC(Br)(CC)C(=O)c1ccc(OCC(=O)O)c(Cl)c1Cl`, the growth with DU-145 prostate is 114%; with K-562 leukemia, 114%; in the test with MALME-3M melanoma it was 107%; in the test with MDA-MB-231 breast, 107%; in the test with RXF 393 renal, 88.8%; in the test on SF-268 CNS, 100%. Besides, the growth in the test with SF-295 CNS is 81.6%; in the test on SF-539 CNS, 96.9%; in the test on UACC-257 melanoma it was 124%; with M14 melanoma it was 116%; in the test with HCT-15 colon it was 103%; with HT29 colon it was 110%. In addition, the growth was 92.7% with SNB-75 CNS; 104% in the test on SNB-19 CNS; 106% in the test on U251 CNS; 108% in the test on PC-3 prostate; 97.7% in the test with SK-MEL-5 melanoma; 87.4% with UACC-62 melanoma. For the same compound, the growth with SK-MEL-28 melanoma was 111%.

As for `CCCCNC(=O)NS(=O)(=O)Cc1ccccc1`, the growth with DU-145 prostate was 111%; in the test with K-562 leukemia it was 99.7%; in the test on MALME-3M melanoma it was 117%; in the test with MDA-MB-231 breast it was 127%; in the test on RXF 393 renal it was 124%; in the test with SF-268 CNS, 107%. The growth is 116% in the test on SF-295 CNS; 101% in the test on SF-539 CNS; 104% with UACC-257 melanoma; 106% in the test on M14 melanoma; 109% in the test on HCT-15 colon; 114% in the test on HT29 colon. The growth in the test with SNB-75 CNS is 95.3%; with SNB-19 CNS it was 114%; in the test with U251 CNS, 96.4%; with PC-3 prostate, 102%; with SK-MEL-5 melanoma, 107%; in the test with UACC-62 melanoma, 104%. In addition, in the test on SK-MEL-28 melanoma, the growth is 108%.

(Values after PubChem BioAssay (NCI).)
